These results are taken from PubChem BioAssay AID651607 (The Scripps Research Institute Molecular Screening Center, 2012).

The whole screen tested about 1,400 compounds, of which about 600 (43%) were called active. No stated cut-off is given here; in the data, active means inhibition above about 17%; inactive means the rest. So high a share suggests a set chosen from earlier hits. The list is a sample of the results.

In this assay the test system is methionyl-tRNA synthetase (Trypanosoma brucei brucei). Put plainly: T. brucei MetRS inhibitors, orthogonal assay for T. brucei MetRS inhibitor project, biochemical, fluorescence polarization (AID 651607).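 Further: 0% = vehicle wells.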 As to conditions: purified T. brucei MetRS, at 11.9 µM, stronger effect = higher value. Background: Polarisation of emitted light reports the rotation of a fluorescent probe.
For the compound `CSc1nsc(NC(=O)Nc2ccccc2)n1`, the inhibition (commonly the drop in the measured response relative to a control, in per cent) is 18.2% (active).

Take `COC(=O)/C(=C\Nc1ccccc1)NC(=O)c1ccc(Cl)cc1Cl`: the inhibition is 59.6% (active).

For the compound `O=C(NNc1cc(Cl)cc(Cl)c1)c1c(F)cccc1Cl`, the inhibition was 37.3% (active).

For `Oc1[nH]c2ccc(Br)cc2c1N=Nc1nn[nH]n1`, the inhibition is 13.7% (inactive).

As for `Cc1ccc(-c2cnc(C(O)c3cc(Cl)cc(Cl)c3)[nH]2)cc1` (stereo not drawn), the inhibition is 43.7% (active).

Regarding `c1ccc(CN=C2Nc3ccccc3CS2)nc1`, the inhibition was 5.74% (inactive).

For the compound `Cc1ccc(NC(=O)C(C)c2cccc(C(=O)c3ccccc3)c2)cc1` (stereo not drawn), the inhibition is 65.3% (active).

Regarding `O=C(Nc1ccccc1)Nc1nnc(COc2ccccc2F)s1`, the inhibition was 23.8% (active).

With `O=C(O)c1ccc(NS(=O)(=O)c2ccc3c(c2)C(=O)c2cc(S(=O)(=O)Nc4ccc(C(=O)O)cc4)ccc2-3)cc1`, the inhibition was 1% (inactive).

For `O=C(Nc1cccc([N+](=O)[O-])c1)N1CCc2ccccc2C1`, the inhibition was 11.1% (inactive).

For `Cc1ccc(S(=O)(=O)c2c[nH]c3ccc(C)cc3c2=O)cc1`, the inhibition was 20.1% (active).

For `O=C(NCCN1CCOCC1)c1ccccc1N1C(=O)[C@@H]2Cc3c([nH]c4ccccc34)C(c3cccc(Cl)c3)N2C1=O` (stereo partly drawn), the inhibition was 13.3% (inactive).

For `CC(=N\NC(=O)c1cc(Br)ccc1O)/C(=N/O)C(=O)Nc1ccccc1`, the inhibition is 4.72% (inactive).

Regarding `CC(C)(C)c1ccc(/C=C2\SC(=O)N=C2N)cc1`, the inhibition was 22.6% (active).

In the case of `Cn1c(CCCOc2ccc(Cl)cc2Cl)n[nH]c1=S`, the inhibition is 11.9% (inactive).

In the case of `CCN(CC)C(=O)C(=O)c1cn(CC(=O)NCc2ccc3c(c2)OCO3)c2ccccc12`, the inhibition is 50.9% (active).

Take `Cc1ccc(S(=O)(=O)N(C)C)cc1NC(=O)c1ccc(-n2cncn2)c([N+](=O)[O-])c1`: the inhibition is 34.4% (active).

Consider `Cc1cc(C)cc(NC(=O)N(C)Cc2ccccc2)c1`, for which the inhibition is 4.52% (inactive).

For the compound `Fc1ccc(NC(=S)N2CCc3[nH]c4ccccc4c3C2)cc1`, the inhibition is 18.4% (active).

With `COc1ccc(OCC(O)CNC(=O)Nc2ccc(Cl)cc2)cc1` (stereo not drawn), the inhibition is 51% (active).

Turning to `O=C(O)CCn1c(O)c(C=C2N=c3ccccc3=N2)sc1=S`, the inhibition is 17.1% (active).

Take `Cc1ccccc1OCC(=O)NNC(=O)c1ccc(-n2cncn2)c([N+](=O)[O-])c1`: the inhibition was 11.1% (inactive).

As to `O=C(Nc1ccc(Cl)cc1)N1CCc2[nH]c3ccccc3c2C1`, the inhibition was 8.86% (inactive).

For `O=C1CCCN1CCCNc1ncnc2c1[nH]c1ccccc12`, the inhibition is 28.8% (active).

In the case of `O=C(NNC(=O)c1ccc(-n2cncn2)c([N+](=O)[O-])c1)c1ccccc1`, the inhibition is 32% (active).

Regarding `OCCNc1nc2ccccc2n1-c1ncnc2sc3c(c12)CCC3`, the inhibition is 12.1% (inactive).

`Cc1ccc(N2C(=O)CC(NCc3ccc4c(c3)OCO4)C2=O)cc1Cl` (stereo not drawn): the inhibition is 55.8% (active).

`Cc1ccc(CNC(=O)CSc2nnc3c(n2)[nH]c2ccc(F)cc23)cc1`: the inhibition is 51.8% (active).

With `Cc1ccc(O)c(CNc2nc3ccccc3[nH]2)c1`, the inhibition is 77.9% (active).

With `O=C(/C(=N\O)n1cncn1)c1ccc(Br)cc1Br`, the inhibition is 4.41% (inactive).

As for `O=C(OCc1nc2ccccc2[nH]1)C1CCCCC1`, the inhibition is 9.3% (inactive).

In the case of `CC(C)OCCCNc1ncnc2c1[nH]c1ccc(F)cc12`, the inhibition is 80.6% (active).

For the compound `O=C(CSc1nc2ccccc2[nH]1)N/N=C/C=C\c1ccccc1[N+](=O)[O-]`, the inhibition is 12.7% (inactive).

Consider `NC1=NC(=O)S/C1=C\c1ccc(O)cc1`, for which the inhibition was 16% (inactive).

Turning to `Clc1ccccc1SCc1nc2ccccc2[nH]1`, the inhibition is -1.51% (inactive).

Consider `CCN1CCCC1CNc1ncnc2c1[nH]c1ccc(F)cc12` (stereo not drawn), for which the inhibition is 31.6% (active).

With `c1ccc2cc3c(NCCN4CCOCC4)ccnc3cc2c1`, the inhibition was 25.4% (active).

As to `O=C(CSCC(=O)Nc1cccc([N+](=O)[O-])c1)Nc1ccccc1`, the inhibition is 8.38% (inactive).

On to `COc1ccc(CCn2ccc(O)c(Cc3ccc(Cl)cc3Cl)c2=O)cc1OC`, for which the inhibition was 2.44% (inactive).

On to `CCO[C@@H]1OC(C(=O)NCc2nc3ccccc3[nH]2)=C[C@H](C2CCCCC2)[C@H]1CCCO`, for which the inhibition was 17.2% (active).

On to `O=S(=O)(NCc1ccc(Cl)cc1Cl)c1cccs1`, for which the inhibition is 13.7% (inactive).

Turning to `CCCCN(C)Cc1c(C)[nH]c2ccc(Cl)cc2c1=O`, the inhibition was 39.9% (active).

Consider `O=C(Cn1c(NCCO)nc2ccccc21)c1ccc(Cl)cc1Cl`, for which the inhibition is -2.79% (inactive).

`COC(=O)CN1C(=S)N(c2ccccc2)C(=O)C1CC(=O)Nc1ccc(Cl)cc1` (stereo not drawn): the inhibition is 15% (inactive).

`O=[N+]([O-])c1ccc(N2CCN(c3ccc(O)cc3)CC2)c(Cl)c1`: the inhibition was 8.79% (inactive).

With `COc1ccc(NC(=O)C(NC(C)=O)C(=O)NCc2ccccc2Cl)cc1` (stereo not drawn), the inhibition is 1.33% (inactive).

On to `CN(C(=O)CSc1nnc(-c2c[nH]c3ccccc23)o1)C1CCS(=O)(=O)C1` (stereo not drawn), for which the inhibition was 15.7% (inactive).

With `O=C(NCC(O)c1nc2ccccc2[nH]1)c1ccc(Br)cc1` (stereo not drawn), the inhibition is 17.1% (active).

As for `COc1ccccc1-n1c(SCC(=O)Nc2ccc(Cl)cc2)nc(O)c(Cc2ccccc2)c1=O`, the inhibition was 57.9% (active).

Take `S=c1[nH]nc(CSCc2ccc(Cl)cc2Cl)n1-c1ccccc1`: the inhibition is 2.4% (inactive).

For `COc1ccc(-c2[nH]ncc2/C=N/NC(=O)c2cc(Br)ccc2O)c(OC)c1`, the inhibition is 15.2% (inactive).

As to `O=S(=O)(c1ccc(Br)cc1)N1CCC(c2nc3ccccc3[nH]2)CC1`, the inhibition was 4.17% (inactive).

Consider `O=C(Cc1ccc(S(=O)(=O)N2CCOCC2)s1)Nc1ccc(Br)c(C(F)(F)F)c1`, for which the inhibition is 27.2% (active).

Take `CCCCN1C[C@H](c2ccc(Br)cc2)[C@@H](CC(=O)Nc2ccc(Br)cc2)C1=O`: the inhibition is 33.1% (active).

For `Clc1ccc(-c2cc(C3CCNCC3)[nH]n2)c(Cl)c1`, the inhibition is 21.7% (active).

Regarding `O=C(NCc1cccc(CNC(=O)Nc2cccc(O)c2)c1)Nc1cccc(O)c1`, the inhibition was 8.48% (inactive).

For `NS(=O)(=O)c1ccc(CCNC(=O)Nc2ccc(Cl)cc2)cc1`, the inhibition was 21.5% (active).

On to `Cc1ccc(S(=O)(=O)c2c[nH]c3ccc(Cl)cc3c2=O)cc1`, for which the inhibition was 60.6% (active).

Turning to `Cc1c(CN2CCC(CO)(CCOc3ccccc3)CC2)[nH]c2ccc(Cl)cc12`, the inhibition is 20.1% (active).

In the case of `CC(=O)c1ccc(NC(=O)c2ccc(-n3cncn3)c([N+](=O)[O-])c2)cc1`, the inhibition was 50.4% (active).

On to `CCCCCCCC[n+]1cccc(C(=O)N2c3c(nc(N)[nH]c3=O)NC(C)C2C)c1` (stereo not drawn), for which the inhibition is 13.1% (inactive).

Consider `c1ccc2cc3[nH]c(CN4CCCCC4)nc3cc2c1`, for which the inhibition was 3.4% (inactive).

In the case of `O=C(Cn1c2[n+](c3ccc(C(F)(F)F)cc31)CCCCC2)Nc1c(F)cccc1F`, the inhibition is 9.23% (inactive).

For the compound `CCCCCn1nnnc1-c1nc2cc3ccccc3cc2[nH]c1=O`, the inhibition is 24.4% (active).

Consider `O=C(CC(=O)Nc1ccc(Cl)c(Cl)c1)N/N=C/c1ccc(O)cc1`, for which the inhibition is 30.8% (active).

Regarding `OC(c1cc(Cl)cc(Cl)c1)c1ncc(-c2ccccc2C(F)(F)F)[nH]1` (stereo not drawn), the inhibition is 58.3% (active).

Consider `O=C(Nc1ccc(S(=O)(=O)Nc2ncccn2)cc1)c1cncc(Br)c1`, for which the inhibition was -0.88% (inactive).

`CN(C(=O)CSc1nnc(Nc2ccccc2)s1)C1CCS(=O)(=O)C1` (stereo not drawn): the inhibition is -4.02% (inactive).
